# Reference: article PMC7862700, “An all-to-all approach to the identification of sequence-specific readers for epigenetic DNA modifications on cytosine”
# Key:
# Assay in all cases: DAPPL (digital affinity profiling via proximity ligation, sequencing); 10 mM Tris-HCl pH 7.5, 50 mM NaCl, 1 mM DTT, 4% glycerol, room temperature, 30 min; GST-TFs on glutathione beads, 16-mer random dsDNA library, 0.1% formaldehyde crosslink after washing; high values mean tight binding
# Conditions in all cases: protein: recombinant; tags: N-terminal GST; dsDNA, one strand shown
# FLI1 = target: T1, FLI1 (Homo sapiens, UniProt Q01543 1-452)
# T1 sequence: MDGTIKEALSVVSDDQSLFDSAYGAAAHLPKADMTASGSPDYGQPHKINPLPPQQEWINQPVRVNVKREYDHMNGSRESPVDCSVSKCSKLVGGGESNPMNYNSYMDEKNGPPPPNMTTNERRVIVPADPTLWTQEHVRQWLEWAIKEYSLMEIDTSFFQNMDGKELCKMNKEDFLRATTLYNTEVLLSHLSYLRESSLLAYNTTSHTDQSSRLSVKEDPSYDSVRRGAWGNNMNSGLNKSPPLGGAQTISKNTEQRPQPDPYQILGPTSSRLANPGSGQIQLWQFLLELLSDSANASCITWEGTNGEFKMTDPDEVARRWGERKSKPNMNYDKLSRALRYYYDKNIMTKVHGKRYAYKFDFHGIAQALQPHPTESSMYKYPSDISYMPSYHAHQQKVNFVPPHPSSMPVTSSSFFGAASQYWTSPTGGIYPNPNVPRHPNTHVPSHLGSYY
# How it was run: (§1)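 Pools of DNA-barcoded human transcription factors, expressed in yeast as GST fusions on glutathione beads and combined with a tag-only sample, were incubated with 200 nmole of a 16-mer random double-stranded DNA library. Incubation took 30 min at room temperature in Tris/NaCl/DTT/glycerol buffer and was followed by washing, 0.1% formaldehyde crosslinking, proximity ligation (BsaI/T4 ligase, 1 h, 37 °C), PCR amplification and sequencing on an Illumina NextSeq500. Binding signal is the ratio of a hexamer's read frequency for a factor to its frequency for the tag-only sample.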
# ELK1 = target: T2, ELK1 (Homo sapiens, UniProt P19419 1-428)
# T2 sequence: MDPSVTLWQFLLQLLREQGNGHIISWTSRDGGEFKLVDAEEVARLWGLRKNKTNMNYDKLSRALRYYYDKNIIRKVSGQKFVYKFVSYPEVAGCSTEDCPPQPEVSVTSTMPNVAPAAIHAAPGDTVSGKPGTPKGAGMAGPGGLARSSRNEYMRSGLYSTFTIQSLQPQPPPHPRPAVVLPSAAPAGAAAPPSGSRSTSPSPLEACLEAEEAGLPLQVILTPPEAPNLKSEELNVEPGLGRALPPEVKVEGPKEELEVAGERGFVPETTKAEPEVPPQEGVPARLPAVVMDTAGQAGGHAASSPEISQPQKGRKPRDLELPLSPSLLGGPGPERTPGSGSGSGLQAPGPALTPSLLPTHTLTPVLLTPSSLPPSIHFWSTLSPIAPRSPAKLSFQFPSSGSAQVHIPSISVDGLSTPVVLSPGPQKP
# How it was run: as §1
# GABPA = target: T3, GABPA (Homo sapiens, UniProt Q06546 1-454)
# T3 sequence: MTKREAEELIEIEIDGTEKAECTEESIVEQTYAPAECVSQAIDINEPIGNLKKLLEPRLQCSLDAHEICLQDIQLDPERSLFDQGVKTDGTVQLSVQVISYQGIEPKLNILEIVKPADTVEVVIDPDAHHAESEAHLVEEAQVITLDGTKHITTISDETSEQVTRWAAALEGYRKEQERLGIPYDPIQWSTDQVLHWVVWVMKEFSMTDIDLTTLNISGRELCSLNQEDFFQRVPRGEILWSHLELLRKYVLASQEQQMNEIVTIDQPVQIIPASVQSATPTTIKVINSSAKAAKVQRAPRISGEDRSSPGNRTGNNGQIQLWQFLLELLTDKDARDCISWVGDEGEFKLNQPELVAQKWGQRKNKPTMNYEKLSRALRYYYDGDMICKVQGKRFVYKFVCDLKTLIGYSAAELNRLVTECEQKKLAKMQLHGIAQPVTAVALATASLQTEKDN
# How it was run: as §1
# ERG = target: T4, ERG (Homo sapiens, UniProt P11308 1-479)
# T4 sequence: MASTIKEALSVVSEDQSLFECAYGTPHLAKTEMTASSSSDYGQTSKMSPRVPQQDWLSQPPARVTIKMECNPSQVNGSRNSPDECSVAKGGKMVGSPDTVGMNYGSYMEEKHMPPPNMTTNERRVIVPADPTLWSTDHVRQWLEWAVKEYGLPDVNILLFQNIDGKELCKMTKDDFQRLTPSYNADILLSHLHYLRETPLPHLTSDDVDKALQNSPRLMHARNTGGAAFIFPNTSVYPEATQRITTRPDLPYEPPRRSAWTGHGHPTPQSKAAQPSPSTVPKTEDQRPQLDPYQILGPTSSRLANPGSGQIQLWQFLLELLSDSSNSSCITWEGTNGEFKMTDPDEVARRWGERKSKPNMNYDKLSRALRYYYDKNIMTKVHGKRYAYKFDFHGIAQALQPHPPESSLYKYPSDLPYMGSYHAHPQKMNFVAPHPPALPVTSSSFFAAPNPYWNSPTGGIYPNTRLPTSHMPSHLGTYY
# How it was run: as §1
# ELF1 = ELF1 (Homo sapiens, UniProt P32519 1-619)
# ELF1, sequence (P32519 whole entry): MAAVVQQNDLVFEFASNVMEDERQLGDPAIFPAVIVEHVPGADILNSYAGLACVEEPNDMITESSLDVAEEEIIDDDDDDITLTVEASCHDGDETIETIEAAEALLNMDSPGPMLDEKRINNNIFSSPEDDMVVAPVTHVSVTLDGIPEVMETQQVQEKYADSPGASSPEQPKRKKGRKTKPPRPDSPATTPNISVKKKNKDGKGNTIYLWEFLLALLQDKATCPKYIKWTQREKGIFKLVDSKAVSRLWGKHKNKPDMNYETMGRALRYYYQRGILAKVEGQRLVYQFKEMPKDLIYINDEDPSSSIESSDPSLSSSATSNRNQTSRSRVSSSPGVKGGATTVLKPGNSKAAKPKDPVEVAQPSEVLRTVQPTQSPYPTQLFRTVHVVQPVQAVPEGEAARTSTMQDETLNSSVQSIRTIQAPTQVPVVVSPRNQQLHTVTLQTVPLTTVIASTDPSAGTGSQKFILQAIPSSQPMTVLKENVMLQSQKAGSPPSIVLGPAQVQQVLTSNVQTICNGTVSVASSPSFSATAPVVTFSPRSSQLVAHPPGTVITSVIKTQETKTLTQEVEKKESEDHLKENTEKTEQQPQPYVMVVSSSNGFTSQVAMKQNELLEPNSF
# How it was run: as §1
# EHF = target: T5, EHF (Homo sapiens, UniProt Q9NZC4 1-300)
# T5 sequence: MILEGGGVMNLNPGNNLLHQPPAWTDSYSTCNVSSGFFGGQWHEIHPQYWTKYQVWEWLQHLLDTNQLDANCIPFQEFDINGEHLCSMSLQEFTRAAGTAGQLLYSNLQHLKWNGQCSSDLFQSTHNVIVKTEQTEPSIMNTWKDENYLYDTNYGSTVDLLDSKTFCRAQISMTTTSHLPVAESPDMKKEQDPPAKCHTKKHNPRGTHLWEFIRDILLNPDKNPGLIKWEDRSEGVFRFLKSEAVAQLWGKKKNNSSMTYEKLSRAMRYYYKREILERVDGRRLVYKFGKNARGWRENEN
# How it was run: as §1
# SPI1 = SPI1 (Homo sapiens, UniProt P17947 1-270)
# How it was run: as §1
# SPIB = SPIB (Homo sapiens, UniProt Q01892 1-262)
# SPIB, sequence (Q01892 whole entry): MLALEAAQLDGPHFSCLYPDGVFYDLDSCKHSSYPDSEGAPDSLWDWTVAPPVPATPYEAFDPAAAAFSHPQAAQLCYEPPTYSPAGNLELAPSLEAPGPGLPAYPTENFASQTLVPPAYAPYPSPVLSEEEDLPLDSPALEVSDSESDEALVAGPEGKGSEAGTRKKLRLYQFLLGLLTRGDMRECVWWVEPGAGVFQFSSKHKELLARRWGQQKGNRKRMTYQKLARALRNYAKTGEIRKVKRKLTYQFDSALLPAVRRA
# How it was run: as §1
# ELK3 = target: T6, ELK3 (Homo sapiens, UniProt P41970 1-407)
# T6 sequence: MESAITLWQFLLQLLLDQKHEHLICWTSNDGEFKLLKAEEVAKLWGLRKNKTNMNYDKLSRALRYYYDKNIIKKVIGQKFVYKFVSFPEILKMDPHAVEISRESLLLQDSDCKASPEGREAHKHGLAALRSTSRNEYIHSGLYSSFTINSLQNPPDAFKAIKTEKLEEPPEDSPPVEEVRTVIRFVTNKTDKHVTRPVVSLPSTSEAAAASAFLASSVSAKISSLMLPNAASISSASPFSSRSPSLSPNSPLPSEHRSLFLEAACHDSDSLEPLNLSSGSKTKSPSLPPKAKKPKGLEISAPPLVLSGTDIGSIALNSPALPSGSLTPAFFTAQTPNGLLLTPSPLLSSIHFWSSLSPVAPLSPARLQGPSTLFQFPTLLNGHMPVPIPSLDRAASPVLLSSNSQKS
# How it was run: as §1
sequence,measurement,setting,value
GACATT,binding signal,FLI1,"1.16 fold enrichment (6-mer frequency, TF over GST control)"
same,binding signal,ELK1,"1.17 fold enrichment (6-mer frequency, TF over GST control)"
same,binding signal,GABPA,"1.12 fold enrichment (6-mer frequency, TF over GST control)"
same,binding signal,ERG,"1.15 fold enrichment (6-mer frequency, TF over GST control)"
same,binding signal,ELF1,"1.16 fold enrichment (6-mer frequency, TF over GST control)"
same,binding signal,EHF,"1.11 fold enrichment (6-mer frequency, TF over GST control)"
same,binding signal,SPI1,"1.13 fold enrichment (6-mer frequency, TF over GST control)"
same,binding signal,SPIB,"1.16 fold enrichment (6-mer frequency, TF over GST control)"
same,binding signal,ELK3,"1.02 fold enrichment (6-mer frequency, TF over GST control)"
